# Source: PubChem BioAssay
# This excerpt belongs to a sample that is enriched for hits.
# Dicer processing – human Dicer pre-microRNA cleavage inhibition | Q9UPY3 | cat-ELCCA pre-miR-21 Dicer processing, chemiluminescence; stronger effect = higher value | z-score at 25 µM | actives 6% (n = 47,000); in the data active = z-score above about 3, passing the limit was not always enough;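 also: plate controls were vehicle for no effect and no enzyme for full effect; higher signal means more uncleaved substrate so more Dicer inhibition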
# Numbers without * were called inactive.
SMILES,Dicer processing
Cc1cccc(S(=O)(=O)Nc2cccc(-c3cn4ccc(C)cc4n3)c2)c1,1.42
COC(=O)CCC1CCC(CCC(=O)OC)C1=O (stereo unspecified),-0.51
CC(=O)c1ccc(N2CCN(S(=O)(=O)c3ccc(S(=O)(=O)c4ccccc4)s3)CC2)cc1,-0.13
CCCCN1CC(C(=O)OCC)=C(O)C1=O,-0.89
Cc1cc(C)c2c(N)c(C(=O)c3ccccc3Cl)sc2n1,-2.3
COc1ccc(C(=O)CN2C3=NCCCN3c3ccccc32)cc1,-0.59
N#Cc1cn(-c2ccc(Cl)cc2)c(=O)[nH]c1=O,-1.17
CSc1sc(-c2ccno2)c(-c2ccccc2)c1C#N,1.22
Cc1cc(C)c(Nc2n[nH]c(=S)s2)c(C)c1,-0.74
CC(C)(C)c1cc2nc(-c3cc(C(F)(F)F)cc(C(F)(F)F)c3)cc(=O)n2[nH]1,1.86
CCN1C(=O)C2(/C(=C(/O)c3ccc(C)cc3)C(=O)C(=O)N2CCCOC)c2ccccc21 (stereo unspecified),3.27*
CCOC(=O)c1c[nH]c2c(Cl)cc(Br)cc2c1=O,-0.56
CSc1nnc2c(n1)OC(c1ccc(C)cc1)Nc1ccccc1-2 (stereo unspecified),-0.71
COc1ccccc1NC(=O)N1c2ccccc2Sc2ccccc21,3.15*
O=C1C=C(NC2Cc3ccccc3C2)CC(c2ccccc2)C1 (stereo unspecified),-0.9
O=C(OCCSCc1cc([N+](=O)[O-])cc2c1OCOC2)c1ccc(Cl)cc1,0.23
COC(=O)C1=C(C)Nc2nnnn2C1c1ccc(F)cc1 (stereo unspecified),-0.37
c1cc(-c2nc3ccccc3o2)cc(-c2nc3ccccc3o2)c1,2.77
O=C(Nc1sc2c(c1C(=O)O)CCCCC2)c1ccco1,2.7
CC(C)(C)c1ccc2c(c1)CN(c1ccc(C(=O)O)cc1)CO2,3.86*
Cc1cc(=O)oc2cc(NS(=O)(=O)c3ccc(F)cc3)ccc12,0.84
CCOc1ccc(OCC)c([N+](=O)[O-])c1N1CCOCC1,-0.29
CN(Cc1ccccc1)C(=O)c1ccc([N+](=O)[O-])o1,3.03*
COc1ccc(C2CC(=O)c3cnc(N4CCN(Cc5ccc6c(c5)OCO6)CC4)nc3C2)cc1 (stereo unspecified),1
CC(C)(C)c1csc(NNC(=O)c2ccc(Cl)cc2)n1,12.6
SMILES,Dicer processing
COC(=O)c1ccc(C2Oc3c(OC)cccc3C3CC(c4cccs4)=NN32)cc1 (stereo unspecified),-1.57
CCCCC(=O)N(c1ccc2oc(=O)sc2c1)S(=O)(=O)c1ccc(C(=O)O)cc1,-1.11
CN(CCc1ccccn1)C(=O)Nc1ccccc1,41.3
COc1ccc(OC)c(NC(=O)CCC(=O)O)c1,4.95*
Cc1sc2nc(C)n(/N=C/c3cccs3)c(=O)c2c1C,1.93
CC1CN(c2ccc(S(N)(=O)=O)cc2[N+](=O)[O-])CC(C)O1 (stereo unspecified),0.31
O=C(NCc1ccccc1)N1CC2C=CC1C2 (stereo unspecified),6.22*
CSc1nnc(Nc2ccc(Cl)cc2Cl)s1,3.85*
O=C1c2ccccc2OC(c2ccccc2)C12N=NCC2c1ccc(Cl)cc1Cl (stereo unspecified),-1.23
Clc1ccc(C(=Nc2ccccc2)c2ccccc2)cc1,0.31
CSc1nc2cc(-c3ccc(Cl)cc3)nn2c(N)c1S(=O)(=O)c1ccc(Cl)cc1,-0.95
Cc1cc(C)c2ccc(C3C(=O)c4ccc(O)cc4C3=O)nc2c1 (stereo unspecified),3.13*
C#CCN1C(=O)C(O)(CC(=O)c2ccc(C)cc2)c2cc(Br)ccc21 (stereo unspecified),1.23
O=S(=O)(Cc1noc(-c2ccc(F)cc2Cl)n1)c1ccsc1,-1.15
Cc1ccc(Sc2cc(N3CCOCC3)c(C)cc2[N+](=O)[O-])cc1,-1.25
CCCOC(=O)C1=C(C)NC2=C(C(=O)CCC2)C1c1ccc(O)c(OCC)c1 (stereo unspecified),-0.72
COc1cc(-c2ccc(=O)[nH]n2)ccc1OC(F)F,0.07
CCOC(=O)C(CC)Oc1ccc2c(=O)c(-c3ccc(Cl)cc3)coc2c1 (stereo unspecified),1.07
CCCCOC(=O)Nc1nc2ccc(C)cc2s1,2.34
COc1ccccc1C(=O)Oc1ccc2oc(=O)sc2c1,2.24
O=C(CSc1nc2ccccc2nc1N1CCOCC1)N1CCN(c2cccc(Cl)c2)CC1,3.55*
NC(=O)CN1C(=O)/C(=C\c2ccc(F)cc2)N=C1c1ccccc1,0.21
C=C(C)CSc1nnc2[nH]c(=O)cc(N)n12,2.88
Nc1nc(Nc2ccccc2)sc1C(=O)c1ccc(F)cc1,1.68
C=CCOC(=O)n1c(SC)nc2ccccc21,3.12*
SMILES,Dicer processing
Cc1ccc2c(C)nc(Nc3ncc4c(n3)CC(c3ccc(F)cc3)CC4=O)nc2c1 (stereo unspecified),2.56
COc1cccc(OC)c1NC(=O)NC(=O)c1c(OC)ccc(Br)c1OC,-0.21
C/C(Cc1ccccc1)=N\NC(=O)c1ccncc1,-0.68
Cc1ccc(NC(=S)N(CCC#N)C2CCCCC2)c(C)c1,-1.05
COc1ccc(N2C(=O)CC(NC3CCCC3)C2=O)cc1 (stereo unspecified),-1
COC(=O)c1nn(-c2ccc(F)cc2)ccc1=O,-0.48
O=c1c(-c2ccc(O)cc2)coc2cc(O)cc(O)c12,-1.4
OC1=C(O)c2nc3cc(F)ccc3nc21,3.12*
O=c1oc(-c2ccccc2Br)nc2ccccc12,4.59*
O=C1/C(=C/c2cccs2)CCCc2ccccc21,0.41
CC(C)(C)NS(=O)(=O)c1cccc2c(N)cccc12,-2.16
Cc1ccc(C)n1-c1ccsc1C(=O)NNC(=O)/C=C/c1ccccc1,0.01
CCOC(=O)C(NC(=O)CC)(Nc1cccc(C)c1)C(F)(F)F (stereo unspecified),-0.52
Cn1c(=O)c2c(nc(Sc3nnc(N)s3)n2C)n(C)c1=O,3.15*
CCN(CC)CCn1c(NCc2ccc(C)cc2)nc2ccccc21,0.08
COc1ccc(-c2nc(-c3ccc(C)nc3OC)no2)cc1,0.83
O=C(CSc1nc2ccccc2nc1N1CCOCC1)N1CCOCC1,4.94*
CCOC(=O)c1snc2c(=O)[nH]cnc12,2.16
COc1nc2c(c(-c3ccc4ccccc4c3)c1C#N)CCc1ccccc1-2,-1.35
O=S(=O)(O)c1cc2cc3ccccc3cc2[nH]1,-1.43
CS(=O)(=NS(=O)(=O)c1ccccc1Cl)c1ccc(C(F)(F)F)cn1 (stereo unspecified),-1.39
O=C(N/N=C/C=C/c1ccccc1)c1ccccc1CO,-0.91
CCOC(=O)c1sc(NC(=O)c2cncc(Br)c2)c(C(=O)OCC)c1C,11.6
COc1ccc(C(O)(c2ccccc2)c2ccccc2)cc1,1.88
CC(C)c1nc2sc3c(ncn4ncnc34)c2c2c1CCCC2,-0.49
